PubChem BioAssay AID1159580 (chemical genetic matrix, 2015)
Values joined by “and” are separate entries in the source; they are usually repeats but may differ in a detail not shown here. Equal values may be shown once. About 2,000 (36%) of roughly 5,500 compounds were called active. Not shown: some 18% with an inconclusive outcome. Rule as the data show it: active = normalized growth mostly below about 0.91 (no sharp cut-off); inconclusive = no clear call, values can overlap the other calls; inactive = mostly above about 0.92. The list shows a part of the results.

Assay: chemical genetic growth profiling, strain panel (AID 1159580);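 also: tested at 20 µM; growth read once vehicle control cultures reached saturation at 30 °C; 1 = growth at the plate median or of vehicle wells; lower values mean less growth of the strain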
Conditions: growth OD

Measured: normalized growth

O=C(O)c1cc(=O)c2ccccc2[nH]1
inactive: S. cerevisiae deletion strains, locus YJR075W, strain HOC1, active compounds read low 0.999 | S. cerevisiae deletion strains, locus YKL009W, strain mrt4, active compounds read low 1.01 | S. cerevisiae deletion strains, locus YKL068W, active compounds read low 0.991 | S. cerevisiae deletion strains, locus YKL085W, strain MDH1 (second series), active compounds read low 0.998 | S. cerevisiae deletion strains, locus YKL085W, strain MDH1, active compounds read low 0.998 | S. cerevisiae deletion strains, locus YKL160W, strain elf1, active compounds read low 0.993 | S. cerevisiae deletion strains, locus YKL190W, strain CNB1, active compounds read low 1 | S. cerevisiae deletion strains, locus YKR001C, strain vps1, active compounds read low 1.01 | S. cerevisiae deletion strains, locus YKR026C, strain gcn3, active compounds read low 0.98 | S. cerevisiae deletion strains, locus YKR091W, strain srl3, active compounds read low 0.993 | S. cerevisiae deletion strains, locus YLL001W, strain dnm1, active compounds read low 0.991 | S. cerevisiae deletion strains, locus YLL026W, active compounds read low 0.994 | S. cerevisiae deletion strains, locus YLL041C, strain sdh2, active compounds read low 0.98 | S. cerevisiae deletion strains, locus YLR027C, strain aat2, active compounds read low 0.989 | S. cerevisiae deletion strains, locus YLR039C, strain RIC1, active compounds read low 1.01 | S. cerevisiae deletion strains, locus YLR058C, strain SHM2, active compounds read low 0.972 | S. cerevisiae deletion strains, locus YLR102C, strain apc9, active compounds read low 1 | S. cerevisiae deletion strains, locus YLR113W, strain HOG1, active compounds read low 1.01 | S. cerevisiae deletion strains, locus YLR221C, strain rsa3, active compounds read low 0.973 | S. cerevisiae deletion strains, locus YLR258W, strain gsy2, active compounds read low 0.98 | S. cerevisiae deletion strains, locus YLR262C, strain YPT6 (second series), active compounds read low 1.04 | S. cerevisiae deletion strains, locus YLR262C, strain YPT6, active compounds read low 1 | S. cerevisiae deletion strains, locus YLR268W, strain sec22, active compounds read low 1.01 | S. cerevisiae deletion strains, locus YLR320W, strain mms22, active compounds read low 0.977 | S. cerevisiae deletion strains, locus YLR330W, strain CHS5, active compounds read low 0.989 | S. cerevisiae deletion strains, locus YLR342W, strain FKS1 (second series), active compounds read low 1.01 | S. cerevisiae deletion strains, locus YLR342W, strain FKS1, active compounds read low 0.986 | S. cerevisiae deletion strains, locus YLR357W, strain rsc2, active compounds read low 0.936 | S. cerevisiae deletion strains, locus YLR370C, strain arc18, active compounds read low 0.987 | S. cerevisiae deletion strains, locus YLR371W, strain rom2, active compounds read low 0.986 | S. cerevisiae deletion strains, locus YLR384C, strain iki3, active compounds read low 0.942 | S. cerevisiae deletion strains, locus YLR418C, strain cdc73, active compounds read low 1.05 | S. cerevisiae deletion strains, locus YML016C, strain PPZ1, active compounds read low 0.984 | S. cerevisiae deletion strains, locus YML032C, strain rad52, active compounds read low 0.976 | S. cerevisiae deletion strains, locus YML120C, strain ndi1, active compounds read low 0.99 | S. cerevisiae deletion strains, locus YML124C, strain tub3, active compounds read low 0.992 | S. cerevisiae deletion strains, locus YMR058W, strain fet3, active compounds read low 0.99 | S. cerevisiae deletion strains, locus YMR078C, strain ctf18, active compounds read low 0.984 | S. cerevisiae deletion strains, locus YMR125W, strain sto1, active compounds read low 0.972 | S. cerevisiae deletion strains, locus YMR129W, active compounds read low 1 | S. cerevisiae deletion strains, locus YMR205C, strain PFK2, active compounds read low 0.986 | S. cerevisiae deletion strains, locus YMR223W, strain ubp8, active compounds read low 0.985 | S. cerevisiae deletion strains, locus YMR231W, strain pep5, active compounds read low 0.973 | S. cerevisiae deletion strains, locus YMR263W, strain SAP30, active compounds read low 0.988 and 0.996 | S. cerevisiae deletion strains, locus YMR307W, strain GAS1, active compounds read low 1.09 | S. cerevisiae deletion strains, locus YNL067W, strain RPL9B, active compounds read low 0.998 | S. cerevisiae deletion strains, locus YNL071W, strain lat1, active compounds read low 1.01 | S. cerevisiae deletion strains, locus YNL128W, strain TEP1, active compounds read low 0.963 | S. cerevisiae deletion strains, locus YNL153C, strain GIM3, active compounds read low 1 and 1.01 | S. cerevisiae deletion strains, locus YNL175C, strain NOP13, active compounds read low 0.978 | S. cerevisiae deletion strains, locus YNL183C, strain NPR1, active compounds read low 0.893 | S. cerevisiae deletion strains, locus YNL197C, strain WHI3, active compounds read low 0.981 | S. cerevisiae deletion strains, locus YNL209W, strain ssb2, active compounds read low 0.989 | S. cerevisiae deletion strains, locus YNL224C, strain SQS1, active compounds read low 0.989 | S. cerevisiae deletion strains, locus YNL233W, strain BNI4, active compounds read low 0.993 | S. cerevisiae deletion strains, locus YNL248C, strain rpa49, active compounds read low 0.987 | S. cerevisiae deletion strains, locus YNL250W, strain rad50, active compounds read low 0.976 | S. cerevisiae deletion strains, locus YNL271C, strain bni1, active compounds read low 0.997 | S. cerevisiae deletion strains, locus YNL298W, strain CLA4, active compounds read low 1 | S. cerevisiae deletion strains, locus YNL307C, strain MCK1, active compounds read low 0.998 | S. cerevisiae deletion strains, locus YNL322C, strain KRE1 (second series), active compounds read low 0.975 | S. cerevisiae deletion strains, locus YNL322C, strain KRE1, active compounds read low 0.991 and 1 | S. cerevisiae deletion strains, locus YNR049C, strain mso1, active compounds read low 0.983 | S. cerevisiae deletion strains, locus YNR052C, strain pop2, active compounds read low 1 | S. cerevisiae deletion strains, locus YOL006C, strain TOP1, active compounds read low 1 | S. cerevisiae deletion strains, locus YOL012C, strain htz1 1.51 | S. cerevisiae deletion strains, locus YOL147C, strain pex11, active compounds read low 0.999 | S. cerevisiae deletion strains, locus YOR001W, strain rrp6, active compounds read low 0.954 | S. cerevisiae deletion strains, locus YOR061W, strain CKA2, active compounds read low 0.969 | S. cerevisiae deletion strains, locus YOR069W, strain VPS5, active compounds read low 0.995 | S. cerevisiae deletion strains, locus YOR070C, strain gyp1, active compounds read low 0.995 | S. cerevisiae deletion strains, locus YOR080W, strain dia2, active compounds read low 0.974 | S. cerevisiae deletion strains, locus YOR083W, strain WHI5 (second series), active compounds read low 1.02 | S. cerevisiae deletion strains, locus YOR083W, strain WHI5, active compounds read low 0.999 | S. cerevisiae deletion strains, locus YOR106W, strain vam3, active compounds read low 1.01 | S. cerevisiae deletion strains, locus YOR136W, strain idh2, active compounds read low 0.99 | S. cerevisiae deletion strains, locus YOR144C, strain elg1, active compounds read low 0.994 | S. cerevisiae deletion strains, locus YOR184W, strain ser1, active compounds read low 0.994 | S. cerevisiae deletion strains, locus YOR231W, strain MKK1, active compounds read low 0.988 | S. cerevisiae deletion strains, locus YOR265W, strain rbl2, active compounds read low 1 | S. cerevisiae deletion strains, locus YOR270C, strain vph1, active compounds read low 1 | S. cerevisiae deletion strains, locus YOR290C, strain snf2, active compounds read low 0.986 | S. cerevisiae deletion strains, locus YOR316C, strain cot1, active compounds read low 0.983 | S. cerevisiae deletion strains, locus YPL051W, strain arl3, active compounds read low 0.997 | S. cerevisiae deletion strains, locus YPL055C, strain LGE1, active compounds read low 0.976 and 1.01 | S. cerevisiae deletion strains, locus YPL078C, strain atp4, active compounds read low 0.987 | S. cerevisiae deletion strains, locus YPL106C, strain sse1, active compounds read low 0.972 | S. cerevisiae deletion strains, locus YPL240C, strain hsp82, active compounds read low 0.982 | S. cerevisiae deletion strains, locus YPL241C, strain CIN2, active compounds read low 0.996 | S. cerevisiae deletion strains, locus YPL256C, strain CLN2, active compounds read low 0.954 | S. cerevisiae deletion strains, locus YPR119W, strain clb2, active compounds read low 0.99 | S. cerevisiae deletion strains, locus YPR141C, strain kar3, active compounds read low 0.977 | S. cerevisiae deletion strains, locus YPR163C, strain tif3, active compounds read low 0.997 | S. cerevisiae deletion strains, locus YPR167C, strain met16, active compounds read low 0.997 | S. cerevisiae deletion strains, strain wtn01, active compounds read low 0.992 | S. cerevisiae strains, strain wild type, active compounds read low 0.992
